Screen size: about 5,500 compounds; about 2,000 (36%) were called active. Roughly 18% stayed inconclusive and do not appear here. Cut-off read from the data, not from the text of the source: active = normalized growth mostly below about 0.91 (no sharp cut-off); inconclusive = no clear call, values can overlap the other calls; inactive = mostly above about 0.92. Some of the results follow.
Assay: chemical genetic growth profiling, strain panel (AID 1159580);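 note: tested at 20 µM; growth read once vehicle control cultures reached saturation at 30 °C; 1 = growth at the plate median or of vehicle wells; lower values mean less growth of the strain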
Conditions: growth OD

Measured: normalized growth

O[C@H]1C=C2CCN3Cc4cc5c(cc4C(C23)[C@@H]1O)OCO5 (stereo partly specified)
active: S. cerevisiae deletion strains, locus YBR229C, strain ROT2, active compounds read low 0.665 | S. cerevisiae deletion strains, locus YCL029C, strain bik1, active compounds read low 0.331 | S. cerevisiae deletion strains, locus YDL035C, strain GPR1, active compounds read low 0.434 | S. cerevisiae deletion strains, locus YDL074C, strain BRE1, active compounds read low 0.485 | S. cerevisiae deletion strains, locus YDL101C, strain DUN1, active compounds read low 0.575 | S. cerevisiae deletion strains, locus YDL192W, strain arf1, active compounds read low 0.591 | S. cerevisiae deletion strains, locus YDR101C, strain arx1, active compounds read low 0.272 | S. cerevisiae deletion strains, locus YDR162C, strain NBP2, active compounds read low 0.566 | S. cerevisiae deletion strains, locus YDR318W, strain mcm21, active compounds read low 0.466 | S. cerevisiae deletion strains, locus YDR388W, active compounds read low 0.514 | S. cerevisiae deletion strains, locus YDR502C, strain sam2, active compounds read low 0.412 | S. cerevisiae deletion strains, locus YEL061C, strain CIN8, active compounds read low 0.737 | S. cerevisiae deletion strains, locus YER110C, active compounds read low 0.573 | S. cerevisiae deletion strains, locus YER155C, strain BEM2, active compounds read low 0.87 | S. cerevisiae deletion strains, locus YER167W, strain BCK2, active compounds read low 0.5 | S. cerevisiae deletion strains, locus YGL078C, strain dbp3, active compounds read low 0.812 | S. cerevisiae deletion strains, locus YGL086W, strain mad1, active compounds read low 0.541 | S. cerevisiae deletion strains, locus YGL248W, strain PDE1, active compounds read low 0.398 | S. cerevisiae deletion strains, locus YGR078C, strain PAC10, active compounds read low 0.615 | S. cerevisiae deletion strains, locus YGR135W, strain pre9, active compounds read low 0.459 | S. cerevisiae deletion strains, locus YGR252W, strain gcn5, active compounds read low 0.636 | S. cerevisiae deletion strains, locus YHR079C, strain IRE1 (second series), active compounds read low 0.38 | S. cerevisiae deletion strains, locus YHR094C, strain hxt1, active compounds read low 0.478 | S. cerevisiae deletion strains, locus YHR129C, strain ARP1, active compounds read low 0.613 | S. cerevisiae deletion strains, locus YHR200W, strain rpn10, active compounds read low 0.549 | S. cerevisiae deletion strains, locus YIL066C, strain RNR3, active compounds read low 0.678 | S. cerevisiae deletion strains, locus YIL073C, strain SPO22, active compounds read low 0.402 | S. cerevisiae deletion strains, locus YIL125W, strain kgd1, active compounds read low 0.857 | S. cerevisiae deletion strains, locus YIR030C, strain dcg1, active compounds read low 0.558 | S. cerevisiae deletion strains, locus YJL095W, strain BCK1, active compounds read low 0.448 | S. cerevisiae deletion strains, locus YJL134W, strain LCB3, active compounds read low 0.757 | S. cerevisiae deletion strains, locus YJL168C, strain set2, active compounds read low 0.837 | S. cerevisiae deletion strains, locus YJL187C, strain SWE1 (second series), active compounds read low 0.373 | S. cerevisiae deletion strains, locus YJR075W, strain HOC1, active compounds read low 0.53 | S. cerevisiae deletion strains, locus YKL009W, strain mrt4, active compounds read low 0.858 | S. cerevisiae deletion strains, locus YKL085W, strain MDH1 (second series), active compounds read low 0.897 | S. cerevisiae deletion strains, locus YKL085W, strain MDH1, active compounds read low 0.897 | S. cerevisiae deletion strains, locus YKL190W, strain CNB1, active compounds read low 0.659 | S. cerevisiae deletion strains, locus YKR001C, strain vps1, active compounds read low 0.558 | S. cerevisiae deletion strains, locus YLR058C, strain SHM2, active compounds read low 0.395 | S. cerevisiae deletion strains, locus YLR102C, strain apc9, active compounds read low 0.49 | S. cerevisiae deletion strains, locus YLR268W, strain sec22, active compounds read low 0.454 | S. cerevisiae deletion strains, locus YLR330W, strain CHS5, active compounds read low 0.656 | S. cerevisiae deletion strains, locus YLR342W, strain FKS1 (second series), active compounds read low 0.483 | S. cerevisiae deletion strains, locus YLR371W, strain rom2, active compounds read low 0.55 | S. cerevisiae deletion strains, locus YLR418C, strain cdc73, active compounds read low 0.707 | S. cerevisiae deletion strains, locus YML016C, strain PPZ1, active compounds read low 0.632 | S. cerevisiae deletion strains, locus YML032C, strain rad52, active compounds read low 0.367 | S. cerevisiae deletion strains, locus YML124C, strain tub3, active compounds read low 0.538 | S. cerevisiae deletion strains, locus YMR078C, strain ctf18, active compounds read low 0.713 | S. cerevisiae deletion strains, locus YMR223W, strain ubp8, active compounds read low 0.33 | S. cerevisiae deletion strains, locus YNL067W, strain RPL9B, active compounds read low 0.495 | S. cerevisiae deletion strains, locus YNL128W, strain TEP1, active compounds read low 0.466 | S. cerevisiae deletion strains, locus YNL233W, strain BNI4, active compounds read low 0.557 | S. cerevisiae deletion strains, locus YNL250W, strain rad50, active compounds read low 0.852 | S. cerevisiae deletion strains, locus YNL271C, strain bni1, active compounds read low 0.908 | S. cerevisiae deletion strains, locus YNL307C, strain MCK1, active compounds read low 0.694 | S. cerevisiae deletion strains, locus YNR052C, strain pop2, active compounds read low 0.605 | S. cerevisiae deletion strains, locus YOL012C, strain htz1 2.41 [resistant] | S. cerevisiae deletion strains, locus YOL147C, strain pex11, active compounds read low 0.498 | S. cerevisiae deletion strains, locus YOR061W, strain CKA2, active compounds read low 0.565 | S. cerevisiae deletion strains, locus YOR069W, strain VPS5, active compounds read low 0.657 | S. cerevisiae deletion strains, locus YOR136W, strain idh2, active compounds read low 0.731 | S. cerevisiae deletion strains, locus YOR144C, strain elg1, active compounds read low 0.47 | S. cerevisiae deletion strains, locus YOR184W, strain ser1, active compounds read low 0.545 | S. cerevisiae deletion strains, locus YOR316C, strain cot1, active compounds read low 0.599 | S. cerevisiae deletion strains, locus YPL055C, strain LGE1, active compounds read low 0.627 | S. cerevisiae deletion strains, locus YPL241C, strain CIN2, active compounds read low 0.74 | S. cerevisiae deletion strains, locus YPR119W, strain clb2, active compounds read low 0.715 | S. cerevisiae deletion strains, locus YPR167C, strain met16, active compounds read low 0.523 | S. cerevisiae deletion strains, strain wtn01, active compounds read low 0.449 | S. cerevisiae strains, strain wild type, active compounds read low 0.448
inactive: S. cerevisiae deletion strains, locus YBR021W, strain FUR4, active compounds read low 1.05 | S. cerevisiae deletion strains, locus YDL185W, strain tfp1, active compounds read low 0.965 | S. cerevisiae deletion strains, locus YKL068W, active compounds read low 0.953 | S. cerevisiae deletion strains, locus YLR039C, strain RIC1, active compounds read low 1.08 | S. cerevisiae deletion strains, locus YMR307W, strain GAS1, active compounds read low 1.35 | S. cerevisiae deletion strains, locus YNL298W, strain CLA4, active compounds read low 0.931 | S. cerevisiae deletion strains, locus YOL006C, strain TOP1, active compounds read low 0.726 | S. cerevisiae deletion strains, locus YPR141C, strain kar3, active compounds read low 0.976 | S. cerevisiae deletion strains, locus YPR163C, strain tif3, active compounds read low 0.931

Reference: PubChem BioAssay AID1159580 (chemical genetic matrix, 2015)
